# According to PubChem BioAssay AID1159580 (chemical genetic matrix, 2015):
# The campaign covered roughly 5,500 compounds. About 2,000 (36%) were called active. About 18% were inconclusive and are not listed. This is one part of the list. A number with no mark means an inactive call. Rule as the data show it: active = normalized growth mostly below about 0.91 (no sharp cut-off); inconclusive = no clear call, values can overlap the other calls; inactive = mostly above about 0.92.
# Assay: chemical genetic growth profiling, strain panel (AID 1159580);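 also: tested at 20 µM; growth read once vehicle control cultures reached saturation at 30 °C; 1 = growth at the plate median or of vehicle wells; lower values mean less growth of the strain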
# Conditions: growth OD
# [1] = S. cerevisiae deletion strains, locus YHR030C, strain SLT2, hits give low values
# [2] = S. cerevisiae deletion strains, locus YJL095W, strain BCK1, hits give low values
# [3] = S. cerevisiae deletion strains, locus YBR229C, strain ROT2, hits give low values
# [4] = S. cerevisiae deletion strains, locus YDL101C, strain DUN1, hits give low values
# [5] = S. cerevisiae deletion strains, locus YDR150W, strain NUM1, hits give low values
# [6] = S. cerevisiae deletion strains, locus YEL061C, strain CIN8, hits give low values
# [7] = S. cerevisiae deletion strains, locus YGR078C, strain PAC10, hits give low values
# [8] = S. cerevisiae deletion strains, locus YJR043C, strain POL32, hits give low values
# [9] = S. cerevisiae deletion strains, locus YJR075W, strain HOC1, hits give low values
# [10] = S. cerevisiae deletion strains, locus YKL190W, strain CNB1, hits give low values
# [11] = S. cerevisiae deletion strains, locus YLR039C, strain RIC1, hits give low values
# [12] = S. cerevisiae deletion strains, locus YLR262C, strain YPT6, hits give low values
# [13] = S. cerevisiae deletion strains, locus YMR263W, strain SAP30, hits give low values
# [14] = S. cerevisiae deletion strains, locus YNL153C, strain GIM3, hits give low values
# [15] = S. cerevisiae deletion strains, locus YPL241C, strain CIN2, hits give low values
smiles,measurement,setting,value
CC[N+](CC)(CC(=O)Nc1c(C)cccc1C)Cc1ccccc1,normalized growth,[1],0.962
same,normalized growth,"S. cerevisiae deletion strains, locus YHR079C, strain IRE1, hits give low values",0.878
same,normalized growth,[2],0.916
same,normalized growth,"S. cerevisiae deletion strains, locus YJR066W, strain TOR1, hits give low values",0.897
same,normalized growth,"S. cerevisiae deletion strains, locus YLR113W, strain HOG1, hits give low values",0.814 (active)
same,normalized growth,"S. cerevisiae deletion strains, locus YNL183C, strain NPR1, hits give low values",0.851
same,normalized growth,"S. cerevisiae deletion strains, locus YOR231W, strain MKK1, hits give low values",0.899
same,normalized growth,"S. cerevisiae deletion strains, locus YPL256C, strain CLN2, hits give low values",0.868
CN1C2CCC1CC(=NO)C2,normalized growth,"S. cerevisiae deletion strains, locus YAL013W, strain DEP1, hits give low values",0.993
same,normalized growth,[3],0.982
same,normalized growth,[4],1.02
same,normalized growth,[5],0.991
same,normalized growth,[6],0.997
same,normalized growth,[7],1
same,normalized growth,[1],1.07
same,normalized growth,"S. cerevisiae deletion strains, locus YHR087W, strain rtc3, hits give low values",0.993
same,normalized growth,"S. cerevisiae deletion strains, locus YJL187C, strain SWE1, hits give low values",0.989
same,normalized growth,[8],0.986
same,normalized growth,[9],0.984
same,normalized growth,[10],0.994
same,normalized growth,[11],0.998
same,normalized growth,"S. cerevisiae deletion strains, locus YLR058C, strain SHM2 (second series), hits give low values",0.983
same,normalized growth,"S. cerevisiae deletion strains, locus YLR085C, strain ARP6, hits give low values",1.02
same,normalized growth,[12],0.997
same,normalized growth,"S. cerevisiae deletion strains, locus YML094W, strain GIM5, hits give low values",1.01
same,normalized growth,"S. cerevisiae deletion strains, locus YMR219W, strain ESC1, hits give low values",1.01
same,normalized growth,[13],0.986
same,normalized growth,[14],1.03
same,normalized growth,"S. cerevisiae deletion strains, locus YNL298W, strain CLA4 (second series), hits give low values",1.03
same,normalized growth,"S. cerevisiae deletion strains, locus YNL322C, strain KRE1, hits give low values",1
same,normalized growth,"S. cerevisiae deletion strains, locus YNR030W, strain Alg12, hits give low values",0.986
same,normalized growth,"S. cerevisiae deletion strains, locus YPL055C, strain LGE1, hits give low values",0.984
same,normalized growth,[15],0.975
same,normalized growth,"S. cerevisiae deletion strains, locus YPR135W, strain CTF4, hits give low values",1.03
CO[C@@]1(NC(=O)CSCC#N)C(=O)N2C(C(=O)O)=C(CSc3nnnn3C)CS[C@@H]21,normalized growth,"S. cerevisiae deletion strains, locus YAL040C, strain CLN3, hits give low values",1.01
same,normalized growth,"S. cerevisiae deletion strains, locus YER002W, strain NOP16, hits give low values",0.986
same,normalized growth,[7],1
same,normalized growth,[9],1
same,normalized growth,"S. cerevisiae deletion strains, locus YNL175C, strain NOP13, hits give low values",0.995
same,normalized growth,"S. cerevisiae deletion strains, locus YNL197C, strain WHI3, hits give low values",1
same,normalized growth,"S. cerevisiae deletion strains, locus YNL224C, strain SQS1, hits give low values",1
same,normalized growth,"S. cerevisiae deletion strains, locus YOR083W, strain WHI5 (second series), hits give low values",1
same,normalized growth,[15],1
Cc1occc(=O)c1/C=C/O,normalized growth,"S. cerevisiae deletion strains, locus YBR021W, strain FUR4, hits give low values",0.994
same,normalized growth,[3],1
same,normalized growth,"S. cerevisiae deletion strains, locus YCL029C, strain bik1, hits give low values",1.02
same,normalized growth,"S. cerevisiae deletion strains, locus YDL035C, strain GPR1, hits give low values",0.999
same,normalized growth,"S. cerevisiae deletion strains, locus YDL074C, strain BRE1, hits give low values",1.01
same,normalized growth,[4],1
same,normalized growth,"S. cerevisiae deletion strains, locus YDL134C, strain PPH21, hits give low values",0.997
same,normalized growth,"S. cerevisiae deletion strains, locus YDL185W, strain tfp1, hits give low values",1.03
same,normalized growth,"S. cerevisiae deletion strains, locus YDL192W, strain arf1, hits give low values",1.02
same,normalized growth,"S. cerevisiae deletion strains, locus YDR101C, strain arx1, hits give low values",0.989
same,normalized growth,[5],0.999
same,normalized growth,"S. cerevisiae deletion strains, locus YDR162C, strain NBP2, hits give low values",0.991
same,normalized growth,"S. cerevisiae deletion strains, locus YDR318W, strain mcm21, hits give low values",1.01
same,normalized growth,"S. cerevisiae deletion strains, locus YDR388W, hits give low values",1.01
same,normalized growth,"S. cerevisiae deletion strains, locus YDR502C, strain sam2, hits give low values",0.995
same,normalized growth,[6],1
same,normalized growth,"S. cerevisiae deletion strains, locus YER110C, hits give low values",1.02
same,normalized growth,"S. cerevisiae deletion strains, locus YER155C, strain BEM2, hits give low values",0.996
same,normalized growth,"S. cerevisiae deletion strains, locus YER167W, strain BCK2, hits give low values",0.996
same,normalized growth,"S. cerevisiae deletion strains, locus YGL078C, strain dbp3, hits give low values",1.03
same,normalized growth,"S. cerevisiae deletion strains, locus YGL086W, strain mad1, hits give low values",0.989
same,normalized growth,"S. cerevisiae deletion strains, locus YGL248W, strain PDE1, hits give low values",0.995
same,normalized growth,[7],0.996
same,normalized growth,"S. cerevisiae deletion strains, locus YGR135W, strain pre9, hits give low values",1.02
same,normalized growth,"S. cerevisiae deletion strains, locus YGR252W, strain gcn5, hits give low values",0.985
same,normalized growth,[1],1
same,normalized growth,"S. cerevisiae deletion strains, locus YHR079C, strain IRE1 (second series), hits give low values",1.02
same,normalized growth,"S. cerevisiae deletion strains, locus YHR094C, strain hxt1, hits give low values",1.01
same,normalized growth,"S. cerevisiae deletion strains, locus YHR129C, strain ARP1, hits give low values",1
same,normalized growth,"S. cerevisiae deletion strains, locus YHR200W, strain rpn10, hits give low values",1.01
same,normalized growth,"S. cerevisiae deletion strains, locus YIL066C, strain RNR3, hits give low values",1
same,normalized growth,"S. cerevisiae deletion strains, locus YIL073C, strain SPO22, hits give low values",1.03
same,normalized growth,"S. cerevisiae deletion strains, locus YIL125W, strain kgd1, hits give low values",1.01
same,normalized growth,"S. cerevisiae deletion strains, locus YIR030C, strain dcg1, hits give low values",1.01
same,normalized growth,[2],0.989
same,normalized growth,"S. cerevisiae deletion strains, locus YJL134W, strain LCB3, hits give low values",1.01
same,normalized growth,"S. cerevisiae deletion strains, locus YJL168C, strain set2, hits give low values",1.01
same,normalized growth,"S. cerevisiae deletion strains, locus YJL187C, strain SWE1 (second series), hits give low values",0.998
same,normalized growth,[8],0.991
same,normalized growth,[9],0.995
same,normalized growth,"S. cerevisiae deletion strains, locus YKL009W, strain mrt4, hits give low values",1.01
same,normalized growth,"S. cerevisiae deletion strains, locus YKL068W, hits give low values",1.01
same,normalized growth,"S. cerevisiae deletion strains, locus YKL085W, strain MDH1 (second series), hits give low values",1.02
same,normalized growth,"S. cerevisiae deletion strains, locus YKL085W, strain MDH1, hits give low values",1.02
same,normalized growth,[10],1.01
same,normalized growth,"S. cerevisiae deletion strains, locus YKR001C, strain vps1, hits give low values",1.01
same,normalized growth,[11],1.02
same,normalized growth,"S. cerevisiae deletion strains, locus YLR058C, strain SHM2, hits give low values",1
same,normalized growth,"S. cerevisiae deletion strains, locus YLR102C, strain apc9, hits give low values",1.01
same,normalized growth,[12],1.07
same,normalized growth,"S. cerevisiae deletion strains, locus YLR268W, strain sec22, hits give low values",1.01
same,normalized growth,"S. cerevisiae deletion strains, locus YLR330W, strain CHS5, hits give low values",1
same,normalized growth,"S. cerevisiae deletion strains, locus YLR342W, strain FKS1 (second series), hits give low values",1.01
same,normalized growth,"S. cerevisiae deletion strains, locus YLR371W, strain rom2, hits give low values",1.02
same,normalized growth,"S. cerevisiae deletion strains, locus YLR418C, strain cdc73, hits give low values",0.977
same,normalized growth,"S. cerevisiae deletion strains, locus YML016C, strain PPZ1, hits give low values",1
same,normalized growth,"S. cerevisiae deletion strains, locus YML032C, strain rad52, hits give low values",1.01
same,normalized growth,"S. cerevisiae deletion strains, locus YML124C, strain tub3, hits give low values",1.01
same,normalized growth,"S. cerevisiae deletion strains, locus YMR078C, strain ctf18, hits give low values",1
same,normalized growth,"S. cerevisiae deletion strains, locus YMR223W, strain ubp8, hits give low values",0.997
same,normalized growth,[13],0.999
same,normalized growth,"S. cerevisiae deletion strains, locus YMR307W, strain GAS1, hits give low values",1.02
same,normalized growth,"S. cerevisiae deletion strains, locus YNL067W, strain RPL9B, hits give low values",0.993
same,normalized growth,[14],0.994
same,normalized growth,"S. cerevisiae deletion strains, locus YNL233W, strain BNI4, hits give low values",0.974
same,normalized growth,"S. cerevisiae deletion strains, locus YNL250W, strain rad50, hits give low values",1.01
same,normalized growth,"S. cerevisiae deletion strains, locus YNL271C, strain bni1, hits give low values",1.04
same,normalized growth,"S. cerevisiae deletion strains, locus YNL298W, strain CLA4, hits give low values",1.02
same,normalized growth,"S. cerevisiae deletion strains, locus YNL307C, strain MCK1, hits give low values",1.02
same,normalized growth,"S. cerevisiae deletion strains, locus YNR052C, strain pop2, hits give low values",1.01
same,normalized growth,"S. cerevisiae deletion strains, locus YOL006C, strain TOP1, hits give low values",0.981
same,normalized growth,"S. cerevisiae deletion strains, locus YOL012C, strain htz1",0.887
same,normalized growth,"S. cerevisiae deletion strains, locus YOL147C, strain pex11, hits give low values",1.01
same,normalized growth,"S. cerevisiae deletion strains, locus YOR061W, strain CKA2, hits give low values",1.01
same,normalized growth,"S. cerevisiae deletion strains, locus YOR069W, strain VPS5, hits give low values",1
same,normalized growth,"S. cerevisiae deletion strains, locus YOR136W, strain idh2, hits give low values",1.02
same,normalized growth,"S. cerevisiae deletion strains, locus YOR144C, strain elg1, hits give low values",1.01
same,normalized growth,"S. cerevisiae deletion strains, locus YOR184W, strain ser1, hits give low values",1
same,normalized growth,"S. cerevisiae deletion strains, locus YOR316C, strain cot1, hits give low values",1.03
same,normalized growth,[15],1
same,normalized growth,"S. cerevisiae deletion strains, locus YPR119W, strain clb2, hits give low values",1.02
same,normalized growth,"S. cerevisiae deletion strains, locus YPR141C, strain kar3, hits give low values",1.02
same,normalized growth,"S. cerevisiae deletion strains, locus YPR163C, strain tif3, hits give low values",0.994
same,normalized growth,"S. cerevisiae deletion strains, locus YPR167C, strain met16, hits give low values",1.02
same,normalized growth,"S. cerevisiae deletion strains, strain wtn01, hits give low values",1.03
same,normalized growth,"S. cerevisiae strains, strain wild type, hits give low values",1.01
